# Screens: PubChem BioAssay, National Center for Advancing Translational Sciences (NCATS)
# Shown are actives, neighbours in structure and some others; about 13% of the full set was active somewhere.
# Cycloheximide cs – Cycloheximide Counterscreen for Small Molecule Inhibitors of Shiga Toxin. cell reporter, cycloheximide protein synthesis inhibition counterscreen. max response, %. 300,000 tested, 12% active. AID 2314, 2010; in the data active = max response mostly above about 13%, no sharp cut-off; inactive = mostly below about 14%; note: read at 38.3 µM for the half of the compounds with a filed dose; 0% is about no effect
# FMDV antiviral – High Throughput Screening for Foot and Mouth Disease Virus Antivirals; FMDV antiviral cell-based qHTS; Potency, µM (titrated, usually from 57.9 µM), inactives show at the highest dose activity change, negative = inhibition, actives largely listed as inhibitors; 410,000 tested, 1.2% active; AID 1159524, 2015; calls by dose curve; tested in HEK293T cells; note: read-out not given here; potency is the fitted concentration of half-maximal effect; % is set by controls: 0 for no effect and ±100 for the full control effect; nearly all actives have a fitted effect of over 45% in size
# Shiga toxin inh – A qHTS for Small Molecule Inhibitors of Shiga Toxin; 290,000 tested, 9.2% active; AID 2315, 2010; Vero cells, Shiga toxin protein synthesis inhibition reporter; inhibition, % at 38.7 µM; in the data active = inhibition mostly above about 28%, no sharp cut-off; inactive = mostly below about 43%; note: 0% is about no effect
# Marburg entry inh – qHTS for inhibitors of binding or entry into cells for Marburg Virus. Marburg virus pseudotyped entry inhibition, cell reporter. Potency, µM (top dose mostly 37.8 µM), for inactives: at the top dose activity change, negative = inhibition, usual class: inhibitors. 300,000 tested, 1.8% active; calls by dose curve; tested in HEK293 cells; note: potency is the fitted concentration of half-maximal effect; % is set by controls: 0 for no effect and ±100 for the full control effect
# LASV entry inh – qHTS for Inhibitors of binding or entry into cells for Lassa Virus. Potency, µM (top dose mostly 37.9 µM), for the others: top-dose activity change, negative = inhibition, hits mostly inhibitors. Lassa virus pseudotype entry inhibition, cell reporter. 300,000 tested, 1.2% active; calls by dose curve; tested in HEK293 cells; note: potency is the fitted concentration of half-maximal effect; % is set by controls: 0 for no effect and ±100 for the full control effect; nearly all actives have a fitted effect of over 50% in size
# HCV inhibitor – qHTS Assay for Inhibitors of Hepatitis C Virus (HCV); 340,000 tested, 3.4% active; AID 651820, 2012; Potency, µM (highest dose often 41.8 µM), inactives show at the highest dose activity change, negative = inhibition, hits mostly inhibitors; Huh7.5.1 HCVcc-Cre infection, luciferase reporter, 44 h; active = well fitted inhibition curve with a large enough effect; inconclusive = small, poorly fitted or top-dose-only effect, or another doubt; inactive = no such curve, though single readings can be large or run the other way; note: potency is the fitted concentration of half-maximal effect; % is set by controls: 0 for no effect and ±100 for the full control effect
#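 Infectious HCVcc-Cre (~0.5 moi) was added to cells just after compound, with cells seeded 4 h earlier at 1,000 per well. Luciferase activity after 44 h culture reported infection; substrate was incubated 15 min at room temperature before reading.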
# Numbers without * were called inactive; ? = inconclusive; / = no result shown; [ ] = dose if it differs, or a comment.
SMILES,Cycloheximide cs,FMDV antiviral,Shiga toxin inh,Marburg entry inh,LASV entry inh,HCV inhibitor
CC(C)n1cnc2cc(NCc3ccccn3)ccc21,72*,35%,70*,2%,1%,13%
COc1ccc2nc(SCC(=O)NC3CC3)c(C#N)cc2c1,6,15%,20,2%[46.1 µM],?,-15%
Cc1c(CN(C)C(=O)c2sc3cc(Cl)ccc3c2Cl)cnn1C,-1,0%,-15,?,-22%,22µM*
Cc1c([N+](=O)[O-])cc(C(=O)NCc2ccc(F)cc2)cc1[N+](=O)[O-],2,-17%,16,-24%[46.1 µM],-17%,?
CCOC(=O)c1[nH]c(C)c(CN(CCc2ccccc2)C(=O)CCC(=O)O)c1C,-2,-15%,-17,8%,-10%,15%
Cc1cc2cc(CN(CC3CCCO3)C(=S)Nc3ccccc3)c(=O)[nH]c2cc1C (stereo not drawn),-2,-24%,-20,?,7.1µM*,?
CCOC(=O)c1cc(NC(=O)c2ccccc2)c(=O)oc1C(F)(F)F,27*,25%,16,1%[46.1 µM],-1%,13%
CCCOC(=O)Nc1ccc(C(N)=O)cc1,24*,52%,19,15%,13%,-4%
COCCNC(=O)c1ccc2c(=O)n(Cc3ccco3)c(SCC(=O)NC3CCCCC3)nc2c1,-2,-3%,-15,21%,4%,?
CCCCn1c(N)c(N(C)C(=O)C2CCCC2)c(=O)[nH]c1=O,/,3%,/,/,/,7%
CCCc1nnc(NC(=O)c2cc3ccccc3o2)s1,13*,0%,41,?,21%,23%
Cc1ccsc1/C=N/N1CCN(Cc2ccccc2)CC1,24*,0%,38*,?,?,13%
Cc1ccccc1-c1nc2cc(N)ccc2o1,55*,-9%,87*,?,?,?
CCCc1nc2oc(C(=O)OCC)c(N)c2c2c1COC(C)(C)C2,-6,-16%,-3,?,-9%,?
Clc1ccc(OCCn2ccnc2)c2ccccc12,-3,0%,-12,?,11%[14.3 µM],/
Cc1noc(-c2ccccc2OCC(=O)Nc2ccccc2[N+](=O)[O-])n1,/,-26%,/,-2%[46.1 µM],?,/
CSc1nc2c(c(=O)[nH]1)C(c1ccncc1)C(C(=O)OC(C)C)=C(C)N2 (stereo not drawn),-1,-3%,-12,0%,16%,16%
Nc1ccc(C(=O)OCC(=O)Nc2ccc3c(c2)OCO3)cc1[N+](=O)[O-],20*,14%,17,?,-1%,?
COc1ccc(/C=N/OCC(=O)Nc2ccc3c(c2)OCO3)c(OC)c1,-3,-1%,-6,-6%[46.1 µM],-23%,?
COc1cc(/C=C2/SC(=O)NC2=O)ccc1OC(=O)c1ccco1,-3,-20%,-5,1%,18%,2%
CC1(C)CC(=O)C2=C(C1)Oc1nc3ccccc3cc1C2C(C#N)C#N (stereo not drawn),-1,8.9µM*,-3,?,16µM*,?
Fc1ccc(NC(=S)NC2CCN(Cc3ccccc3)CC2)cc1,-4,-3%,2,/,/,?
COc1ccc(Nc2nc(C(=O)N3CCc4ccccc4C3)cs2)cc1,5,-3%,-20,?,-8%[46.1 µM],-17%
CN1CCN(c2nc3ccccc3nc2NS(=O)(=O)c2ccc(Br)cc2)CC1,/,-6%,/,3%,8%,32%
O=C(Nc1ccc(O)c2c(=O)cc(-c3ccccc3Cl)oc12)c1ccc(Br)cc1,-2,/,-5,/,/,/
SMILES,Cycloheximide cs,FMDV antiviral,Shiga toxin inh,Marburg entry inh,LASV entry inh,HCV inhibitor
COCC1CCN(Cc2nc(Cc3ccccc3Cl)no2)CC1,1,16%,4,?,4%,16%
Cc1ccccc1/C=N/Nc1ccnc2cc(Cl)ccc12,-2,?,13,?,?,?
COc1ccc2c(c1)C1=NN(/C(C)=C/C(C)=O)C(c3cccc(F)c3)C1CC2 (stereo not drawn),1,18%,4,16%,-5%,?
CCC(C)NC(=O)COc1ccc(OCc2ccccc2)cc1 (stereo not drawn),12*,-4%,-8,/,/,-12%
O=C(CCCc1ccccc1)NCCC1=CCCCC1,27*,72%,20,6%[14.2 µM],10%,9%
CN1C/C(=C/c2ccccc2[N+](=O)[O-])C(=O)/C(=C\c2ccccc2[N+](=O)[O-])C1,/,18µM*,/,3.2µM*,8.9µM*,?
CSc1ccc(/C=N/NC(=O)c2ccc(O)cc2)cc1,46*,75%,102*,?,?,-28%
Cc1nc2ccccc2nc1OCc1cccc(Cl)c1,-4,0%,-4,4%,17%,13%
Cc1ccc2nc(NC(=S)NC(=O)c3ccco3)sc2c1,67*,42%,138*,4%,?,-27%
CCCC1=C(C(=O)OCC)C(/C=C/c2ccccc2)n2ncnc2N1 (stereo not drawn),-2,-27%,-19,9.2µM*,-19%,?
CN(C)C(=S)SCC(=O)Nc1ccc(Cl)cc1Cl,24*,31%,110*,-1%,11%,-18%
CCOc1ccccc1N(CC(=O)N(C)Cc1ccccc1)S(=O)(=O)c1ccccc1,26,1%,58*,-27%,?,-15%
Oc1c(C=NCc2ccncc2)sc2ccccc12,47*,52%,84*,13%,21%,-17%
COc1ccccc1NS(=O)(=O)c1cc(C(=O)NCc2ccco2)ccc1C,8,36%,-6,1%,-17%,-16%
COCCNC(=O)c1nc2ccccc2s1,24,43%,44*,?,-2%[46.1 µM],6%
CCOc1ccccc1NC(=O)COc1coc(CN2CCc3ccccc32)cc1=O,/,-2%,/,?,-29%,7.9µM*
C/C(=C\C(=O)c1ccc(Br)cc1)NNC(=O)c1ccccc1,/,-16%,/,?,5%,-84%
O=C(Nc1c(C(=O)Nc2cccc(F)c2)oc2ccccc12)c1ccc2c(c1)OCO2,12,63%,30,?,16%,-18%
O=C(Nc1cccc(Cl)c1)N1CCCCCC1,15*,80%,23,2%,2%,-6%
COc1ccc2nc(NC(=O)CSc3nnc(-c4ccoc4C)n3C)sc2c1,46*,41%,80*,3%,-37%,-15%
O=C(CCS(=O)(=O)c1ccccc1Cl)NCCC1=CCCCC1,35*,26%,61*,-5%,7%,18%
CCNc1cc(N2CCOCC2)nc(SC)n1,7,5%,-7,-14%[46.1 µM],17%[46.1 µM],?
Cc1noc(NS(=O)(=O)c2ccc(NC(=O)CCn3c(=O)oc4ccccc43)cc2)c1C,-9,-7%,-17,/,/,9%
O=C(c1ccc(F)c(S(=O)(=O)N2CCOCC2)c1)N1CCN(c2ncccn2)CC1,/,-8%,/,/,/,2%
CNc1c(NS(=O)(=O)c2ccc(Br)cc2)c(=O)oc2ccccc12,-5,-8%,3,1%[46.1 µM],?,-7%
CCC(Sc1ncccc1C(=O)Oc1ccccc1Cl)C(=O)Nc1ccccc1OC (stereo not drawn),/,-8%,/,/,24%[46.1 µM],/
Cc1nnc(SCC(=O)N2CCN(S(=O)(=O)c3ccccc3)CC2)s1,7,-8%,-9,2%,4%,27%
O=C(CSc1cccc2cccnc12)Nc1cc(C(=O)O)cc(C(=O)O)c1,-2,-11%,-5,14%[46.1 µM],26%[46.1 µM],11µM*
